Test results as given in PubChem BioAssay (NCI).
This is part of a sample that, as a whole, favours compounds with a hit. Of some 79,000 tested, about 15% had one in any assay. Rule as the data show it: active = growth inhibition above about 70%; inactive = the rest.

Experiments:
[1] = NCI Yeast Anticancer Drug Screen. Data for the rad50 strain (AID 155);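 also: 0% = growth of vehicle-only cultures of the same strain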; conditions: S. cerevisiae rad50 strain growth inhibition; at 50.0 µM; hits give high values
Outline: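 Genetically altered yeast (DNA repair pathway); compound treatment; growth inhibition vs vehicle ctrl.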

[2] = NCI Yeast Anticancer Drug Screen. Data for the mec2-1 strain (AID 157); conditions: S. cerevisiae mec2-1 strain, at 50.0 µM, hits give high values
Outline: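 Readout is yeast growth inhibition, normalised to vehicle-treated controls, in the mec2-1 strain exposed to compound.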

[3] = NCI Yeast Anticancer Drug Screen. Data for the sgs1 mgt1 strain (AID 161);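 also: 0% = growth of cultures given vehicle only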; conditions: S. cerevisiae sgs1 mgt1 strain, at 50.0 µM, hits give high values
Outline: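 Compounds are added to genetically altered yeast, and growth is compared with cultures given vehicle alone to give percent inhibition.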

[4] = NCI Yeast Anticancer Drug Screen. Data for the cln2 rad14 strain (AID 165);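 also: 0% = growth equal to vehicle treated cultures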; conditions: S. cerevisiae cln2 rad14 strain, at 50.0 µM, hits give high values
Outline: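 Relative to vehicle controls, growth inhibition of compound-treated cln2 rad14 yeast was recorded.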

[5] = NCI Yeast Anticancer Drug Screen. Data for the bub3 strain (AID 167); conditions: S. cerevisiae bub3 mutant strain, at 50.0 µM, hits give high values
Outline: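 Yeast carrying a defined mutation is treated with each compound, and growth is compared with that of vehicle-exposed cells to give inhibition.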

[6] = NCI Yeast Anticancer Drug Screen. Data for the mlh1 rad18 strain (AID 175); conditions: S. cerevisiae mlh1 rad18 strain growth inhibition; at 50.0 µM; hits give high values
Outline: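 Test agents were incubated with a yeast strain of defined genotype (DNA damage repair defect). Inhibition of growth was derived by comparison with vehicle-exposed cultures.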

Measured: growth inhibition

O=C(NC1=NN(Cc2ccccc2)C(=O)C1)c1ccc(S(=O)(=O)F)cc1
inactive: [1] -0.35% | [2] -14.9% | [3] 19.6% | [4] 9.55% | [5] 9.8% | [6] 11.6%

CC1CN1C1c2ccccc2CC1O (stereo not given)
inactive: [1] 1.2% | [2] -13.2% | [3] -11.8% | [4] -15.4% | [5] -20.3% | [6] -8.95%

N#CC(C#N)=C(C#N)C#N
inactive: [1] 14.1% | [2] 4.6% | [3] 1.9% | [4] -25.9% | [5] 0.05% | [6] 6.25%

CC1CN=C(Nc2ccc(F)cc2F)S1 (stereo not given)
inactive: [1] -9.1% | [2] -8.6% | [3] -65.7% | [4] -24.4% | [5] 12.5% | [6] -36.6%

CC(C(=O)c1ccccc1)N(C)C (stereo not given)
inactive: [1] 2.15% | [2] -6.85% | [3] -4.2% | [4] -50.4% | [5] -19.7% | [6] 5.5%

Clc1cccc2ccccc12
inactive: [1] 7.8% | [2] -12.2% | [3] 0.1% | [4] 14.1% | [5] 3.4% | [6] 16.1%

CN(C)P1(=O)NCC(C(C)(C)C)CO1 (stereo not given)
inactive: [1] 26.4% | [2] -21.1% | [3] -5.3% | [4] 21.6% | [5] -0.1% | [6] -16.8%

c1ccc(CN2C3c4ccccc4C2c2ccccc23)cc1
inactive: [1] -0.15% | [2] -2.2% | [3] -4% | [4] -12.3% | [5] -2.8% | [6] 3%

c1ccc(C(c2ccccc2)C2CCNCC2)cc1
inactive: [1] 29.1% | [2] 6.8% | [3] 3.2% | [4] 16.2% | [5] 32.6% | [6] 2.85%

OCCCN=Cc1ccccc1O.OCCCN=Cc1ccccc1O.[Cu]
inactive: [1] 38% | [2] -9.5% | [3] 22.2% | [4] -32.1% | [5] 0.35% | [6] 15.6%

N/C(=N/N=C/c1ccc(O)cc1)N[N+](=O)[O-]
inactive: [1] -2.4% | [2] -29.6% | [3] -14.3% | [4] -31.5% | [5] -6.75% | [6] 9%

COc1cc([As](=O)(O)O)c(OC)cc1N
inactive: [1] -9.7% | [2] 6.6% | [3] -0.9% | [4] -55.7% | [5] 5.5% | [6] -17.1%

C/C=C1/CN2CCC1CC2C(O)c1ccnc2ccc(OCCO)cc12 (stereo not given)
inactive: [1] -8.4% | [2] -13.2% | [3] -2.35% | [4] -9.35% | [5] -24.6% | [6] 24.9%

COc1ccc2c(c1OC(C)=O)C1=CC(=O)CCC13CCNC3C2 (stereo not given)
inactive: [1] 15.8% | [2] 6.7% | [3] -13.9% | [4] 27.2% | [5] -28.4% | [6] -24.3%

COC(=O)/C=C/[C@H]1[C@H](C)N1S(=O)(=O)c1ccc(C)cc1 (stereo not given in full)
inactive: [1] 8.75% | [2] 20.1% | [3] 14.8% | [4] 4.4% | [5] -22.6% | [6] -7.25%

C#CCn1c(I)cc2c(c1=O)COC(=O)[C@]2(O)CC
inactive: [1] 0.95% | [2] -3.3% | [3] 19.6% | [4] -5.4% | [5] 6.35% | [6] -31.8%

CCCCn1c(C)c(C(=O)OCC)c2cc(OCc3ccc(C(=O)Nn4c(C)ccc4C)cc3)c(Br)cc21
inactive: [1] 7.1% | [2] -30.7% | [3] -15.5% | [4] -18.6% | [5] -27.4% | [6] -20.1%

O=C(CCC1C(=O)NC(=S)NC1=O)c1ccc2ccccc2c1
inactive: [1] 14.7% | [2] 17.8% | [3] -12.2% | [4] 5.3% | [5] -7.95% | [6] -8.15%

CN1C2CCC1CC(O)(c1ccc(Cl)cc1)C2 (stereo not given)
inactive: [1] 26.1% | [2] 16.4% | [3] 16.6% | [4] 16.1% | [5] 30.4% | [6] 28.1%

COC(=O)CCP(CCC(=O)OC)c1ccccc1
inactive: [1] -3.9% | [2] -11% | [3] -7.15% | [4] -10.7% | [5] -4.85% | [6] 1.1%
